MITF primary: MITF inhibitors, primary screen, biochemical, AlphaScreen, human; AlphaScreen MITF homodimerization, bead proximity signal; inhibition, % at 2.6 µM; 0.91% of 650,000 active; AID 1259374, 2018; in the data active = inhibition above about 50%
GPR151 activ: activators of human GPR151, primary screen, cell-based, PathHunter beta-arrestin, luminescence | G-protein coupled receptor 151 (Homo sapiens), Q8TDV0 | PathHunter beta-arrestin GPR151 cells | activation, % at 11.2 µM | 1% of 650,000 active | AID 1508602, 2020; in the data active = activation above about 4.9%
FBW7 activator: FBW7 E3 ligase activators, primary screen, biochemical, AlphaScreen, human; F-box/WD repeat-containing protein 7 (Homo sapiens), Q969H0; AlphaScreen FBW7–phospho-cyclin E peptide binding, activator screen; normalized activity (activation), % at 26.1 µM; 0.13% of 650,000 active; AID 1259310, 2017; in the data active = normalized activity above about 1.9%;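 also: purified mutant Fbw7 with reduced substrate affinity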
Target sequence (Q969H0 whole entry, looked up): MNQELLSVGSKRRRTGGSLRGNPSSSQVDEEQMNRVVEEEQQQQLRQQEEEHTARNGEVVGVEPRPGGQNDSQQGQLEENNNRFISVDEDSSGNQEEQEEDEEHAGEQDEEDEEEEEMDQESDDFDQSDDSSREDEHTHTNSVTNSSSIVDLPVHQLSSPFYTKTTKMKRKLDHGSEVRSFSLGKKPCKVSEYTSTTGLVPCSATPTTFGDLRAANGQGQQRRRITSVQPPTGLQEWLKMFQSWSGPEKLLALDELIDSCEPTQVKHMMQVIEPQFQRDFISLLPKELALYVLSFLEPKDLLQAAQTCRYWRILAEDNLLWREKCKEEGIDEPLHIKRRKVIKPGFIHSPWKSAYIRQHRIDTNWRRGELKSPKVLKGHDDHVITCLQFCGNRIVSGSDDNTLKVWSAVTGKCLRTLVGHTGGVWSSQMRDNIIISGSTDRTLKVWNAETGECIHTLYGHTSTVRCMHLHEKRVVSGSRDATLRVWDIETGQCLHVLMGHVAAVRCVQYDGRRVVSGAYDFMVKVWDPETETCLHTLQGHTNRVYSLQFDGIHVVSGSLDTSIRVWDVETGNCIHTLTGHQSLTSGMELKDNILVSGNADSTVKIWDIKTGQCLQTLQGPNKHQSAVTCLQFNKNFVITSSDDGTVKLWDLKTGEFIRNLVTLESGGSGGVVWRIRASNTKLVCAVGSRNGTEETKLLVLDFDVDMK
TEAD-YAP inh: TEAD-YAP interaction inhibition, primary screen, TEAD-YAP interaction inhibitor project, luminescence, HEK-TIYL cells; TEAD-Gal4/YAP UAS-luciferase luminescence; inhibition, % at 9.12 µM; 1.4% of 640,000 active; in the data active = inhibition above about 32%
Of the large screens only hits and unclear results are named; the others gave an inactive call. This is a sample that favours compounds with a hit; in the whole collection about 3.4% have one here.

CCN(CC)S(=O)(=O)c1cc(C(=O)Nc2ccc(Br)cc2)ccc1OC	TEAD-YAP inh 47
Cc1ccccc1-n1c(=S)sc2c(=O)n(-c3ccccc3)c(SCc3nc4ccccc4[nH]3)nc21	none
O=C(CCl)N=c1sccn1Cc1ccccc1Cl	TEAD-YAP inh 39
Cc1ccc(C)c(OCC(=O)Nc2ccc(S(=O)(=O)NC(C)(C)C)cc2)c1	none
COc1cc(CC2(CCC(=O)NCC(C)Oc3cccnc3)CCC(=O)N2)ccc1F (stereo not given)	FBW7 activator 2.1
O=C1N(CN2CCCCC2)c2ccccc2C12OCCO2	none
Cc1c(C(N)=O)sc2ncn(CC(=O)NCc3ccco3)c(=O)c12	none
COc1ccc(NCC(O)Cn2c3ccccc3c3ccccc32)cc1 (stereo not given)	TEAD-YAP inh 51
COCCNCC(=O)Nc1nnc(C)s1	none
CCN(CC)c1cc(-c2ccccn2)nc(-c2ccccn2)n1	MITF primary 113, TEAD-YAP inh 86
COc1ccc(-n2c(SCc3ccccc3C)nc3c(sc(=S)n3-c3ccc(Cl)c(C)c3)c2=O)cc1	none
Oc1c(C(c2ccccc2)N2CCOCC2)ccc2cccnc12 (stereo not given)	TEAD-YAP inh 87
COc1cc(-c2cnc3ccc(NCc4cccs4)nn23)cc(OC)c1OC	none
Cc1ccc2[nH]c3c(c2c1)CCCC3C(=O)O (stereo not given)	none
O=C(CCC(=O)Nc1cccc(Cl)c1)N/N=C/c1ccccc1O	MITF primary 56
CN(Cc1cscn1)C(=O)C1CC12CCN(Cc1ccc3c(c1)CCO3)CC2 (stereo not given)	none
Cc1nc2c(ccc3nc(NC(=O)c4ccco4)sc32)s1	TEAD-YAP inh 50
CC(NC(=O)CN1C(=O)/C(=C\c2ccc(F)cc2)Oc2ccccc21)c1ccccc1 (stereo not given)	none
O=C(NCc1cccnc1)/C(=C\c1cccc(Oc2ccccc2)c1)S(=O)(=O)c1ccccc1	TEAD-YAP inh 81.6
Cc1cccc(-c2nc3s/c(=C\c4ccco4)c(=O)n3n2)c1	none
CCN1C(C(=O)c2ccccc2)=C(Nc2ccc(OC)cc2)c2ccccc2S1(=O)=O	none
Cc1c(O)ccc2c(=O)c(-c3ccccc3)c(C(F)(F)F)oc12	none
Cc1ncc(CO)c(/C=N/Nc2ccc3ccccc3n2)c1O	TEAD-YAP inh 52
O=C(/C=C/Nc1ccc(Br)cc1Cl)c1ccco1	TEAD-YAP inh 94
Cc1ccc(S(=O)(=O)N2CCN(C(=O)c3ccc(F)cc3)CC2)cc1	none
COc1cccc(NC(=O)Cn2c(=O)sc3ccccc32)c1	none
COc1ccc(-c2cccc(C(=O)NCCOc3ccccc3)n2)cc1	FBW7 activator 8.0
CC1CC(C)CN(c2nc(N)ncc2[N+](=O)[O-])C1 (stereo not given)	TEAD-YAP inh 49
Cc1ccc(S(=O)(=O)N2CCN3C(=O)[C@@H](C)NC(=O)[C@H]3C2)cc1	none
FC(F)(F)c1ccc(-c2cnnc(N3CCSCC3)n2)cc1	none
C/C(=N\N=C1/NC(=O)CC(C(=O)Nc2ccc(C(=O)O)cc2)S1)c1cccs1 (stereo not given)	none
COc1cc(C2C=C(c3ccc(Cl)cc3)Nc3nnnn32)cc(OC)c1OC (stereo not given)	TEAD-YAP inh 55
CC(C)n1cnc2c(NCCCN3CCCC3=O)nc(NCCCN3CCCC3=O)nc21	none
O=C(NCc1ccccc1)c1ccc2cnc(Nc3ccc(-n4cnc(N5CCOCC5)n4)cc3)nc2c1	none
CCCCN(C)c1nnc(NC(=O)NCc2ccccc2)s1	TEAD-YAP inh 58
Cc1cccc(-n2c(C)cc(/C=C3/C(=N)N4C=CSC4=NC3=O)c2C)c1C	TEAD-YAP inh 46
C=CCN(C(=O)Cn1c(C(=O)OC)cc2sccc21)c1ccccc1	none
Clc1cccc(-n2ncc3c(NC4CC4)ncnc32)c1	none
FC1(F)Oc2ccc(Nc3nccc(-c4cncc(N5CCOCC5)c4)n3)cc2O1	none
Cc1ccc2nc(N3CCN(C=O)CC3)nc(-c3ccccc3)c2c1	FBW7 activator 2.1
COc1ccccc1-c1cc(C(=O)N/N=C/c2cccc(OC)c2O)[nH]n1	TEAD-YAP inh 40
COc1cc(OC)nc(Sc2ccccc2/C=N/O)n1	TEAD-YAP inh 57
COc1ccccc1/C=C1\C(=O)ON=C1c1ccccc1	MITF primary 70.4
c1cncc(CNc2nc(Nc3ccc4ncccc4c3)nc3c2ncn3-c2ccsc2)c1	TEAD-YAP inh 33
COc1cc2c(cc1NC(=O)/C=C/c1ccc(-c3ccccc3)cc1)oc1ccccc12	none
CN(c1ncnc2c1cnn2-c1ccccc1)C1CCCCC1	TEAD-YAP inh 93
CCOC(=O)N1CCC(Nc2ncnc3c2cnn3-c2ccc(C)cc2C)CC1	TEAD-YAP inh 39
Cn1c(SCC(N)=O)nnc1-c1cccc([N+](=O)[O-])c1	none
O=C(c1ccccc1)N1CCN(c2nc(-c3ccccc3)c3ccccc3n2)CC1	FBW7 activator 2.2
CC(=O)C1=NN(c2ccc(Cl)cc2)C(c2ccc3c(c2)OCO3)N1C(C)(C)C (stereo not given)	FBW7 activator 2.0
CCCCOc1ccccc1C1CC(=O)Nc2cc(C)c(C)cc21 (stereo not given)	none
O=C(O)Cn1c2ccccc2c2ccccc21	none
CCN1CCN(CC(=O)c2cc(C)n(-c3ccccc3F)c2C)CC1	MITF primary 62
CC(C)C(=O)N1CCN(c2ccc(NC(=O)COc3ccccc3[N+](=O)[O-])cc2)CC1	TEAD-YAP inh 50
COc1cc(OC)cc(C(=O)c2coc3ccc(O)c(CN4CCOCC4)c23)c1	none
CC(c1ccon1)N(C)C(=O)CC1(c2ccccc2)CC(=O)N(CCc2ccccn2)C1=O (stereo not given)	none
N[C@H](Cc1ccc(F)c(F)c1)c1nc2ccc(-c3cn[nH]c3)cc2c(=O)[nH]1	TEAD-YAP inh 76.2
O=C(Nc1cccc(F)c1)C1CCC(CNc2c(N3CCCCC3)c(=O)c2=O)CC1 (stereo not given)	none
Cc1cccc(NC(=O)CSc2nnc(C(C)C)n2C)c1C	none
CCN1CCN(CCCOc2cccc(C(C)C)c2)CC1	none
Cc1[nH]n(-c2ccccc2)c(=O)c1C(=O)c1cccc(F)c1	TEAD-YAP inh 46
CCN1CCN(CCCCOc2cccc3ccccc23)CC1	none
COC(CNC(=O)c1cnn2c(C)c(Cc3c(C)cc(C)cc3C)c(C)nc12)OC	TEAD-YAP inh 50
COc1cc(C(F)(F)F)c(C(=O)NC2(O)C(=O)c3ccccc3C2=O)cn1	none
Cc1ccc2oc(-c3ccc(NC(=O)C(F)(F)F)cc3)nc2c1	TEAD-YAP inh 71
CCCCNc1ncnc2ccc(Br)cc12	TEAD-YAP inh 44.9
CCCn1c(=O)c2ncoc2c2ccccc21	none
Cc1cc(-n2sc(Cl)c(C)c2=O)ccc1Cl	TEAD-YAP inh 43
OCCC1CCCCN1c1ccnc2c(-c3ccc(Cl)cc3)cnn12 (stereo not given)	TEAD-YAP inh 47
O=C(CSc1nc2ccccc2c(=O)n1NC(=O)Cc1ccccc1)NCC1CCCO1 (stereo not given)	none
Cc1cccc(Cn2c(NCCO)nc3c2c(=O)n(C)c(=O)n3C)c1	TEAD-YAP inh 42

High-throughput results as filed in PubChem BioAssay.
